Some test systems named below: SR leukemia; RPMI-8226 leukemia; OVCAR-8 ovarian; OVCAR-5 ovarian; OVCAR-4 ovarian; SK-OV-3 ovarian; IGROV1 ovarian; OVCAR-3 ovarian; HS 578T breast; NCI/ADR-RES ovarian.
What all share (assay): NCI-60 one-dose screen, 48 h (100 = growth as untreated, 0 = no growth, -100 = all killed)
Settings in all cases: 10 µM

The panel holds about 83,000 compounds, 20% with a hit somewhere; the sample as a whole holds those more often.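 Activity criterion: percent growth below 10, measured after cells in 96-well plates were exposed to a single compound concentration for 48 hours.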 Values without a mark were called inactive. The source made the active and inactive calls.

For `COc1ccc(-c2c(N)c(=O)n(C)c3ccccc23)cc1`, the growth was 36.3% in the assay with SR leukemia; 25.1% with RPMI-8226 leukemia; 73.9% with OVCAR-8 ovarian; 76.7% in the assay with OVCAR-5 ovarian; 56.5% with OVCAR-4 ovarian; 100% in the assay on SK-OV-3 ovarian. In addition, the growth in the assay on IGROV1 ovarian is 46.5%; with OVCAR-3 ovarian it was 51.5%; in the assay with HS 578T breast it was 66.9%; in the assay with NCI/ADR-RES ovarian, 58.5%.
Consider `COc1ccc(/C=C/C(=O)c2ccc(S(=O)(=O)NCCNc3nc(Nc4ccc(F)cc4)nc(N(C)C)n3)cc2)cc1`, for which the growth with SR leukemia is 3.4% (active); with RPMI-8226 leukemia, 10.5%; with OVCAR-8 ovarian it was 50.6%; in the assay on OVCAR-5 ovarian, 42.5%; with OVCAR-4 ovarian it was 21.8%; in the assay on SK-OV-3 ovarian it was 76%. The growth in the assay with IGROV1 ovarian is 43.6%; in the assay on OVCAR-3 ovarian, 15.7%; in the assay with HS 578T breast, 39%; in the assay with NCI/ADR-RES ovarian, 28.1%.
With `COc1ccc(C2NC(=S)NC(C)=C2C(=O)OC(C)C)cc1OC` (stereo not given), the growth with SR leukemia is 101%; in the assay with RPMI-8226 leukemia, 104%; in the assay on OVCAR-8 ovarian, 106%; in the assay on OVCAR-5 ovarian, 105%; in the assay on OVCAR-4 ovarian it was 99.3%; in the assay with SK-OV-3 ovarian, 135%. For the same molecule, the growth in the assay on IGROV1 ovarian was 109%; in the assay with OVCAR-3 ovarian, 113%; in the assay on HS 578T breast, 89.8%; in the assay on NCI/ADR-RES ovarian, 102%.
For `C/C(=C\c1ccc(O)cc1O)c1ccc2ccc(O)cc2[o+]1`, the growth in the assay on SR leukemia was 20.2%; in the assay on RPMI-8226 leukemia it was 65.7%; in the assay on OVCAR-8 ovarian, 9.36% (active); in the assay on OVCAR-5 ovarian it was 192%; in the assay on OVCAR-4 ovarian, 74.4%; in the assay with SK-OV-3 ovarian, 103%. In addition, the growth was 47.8% in the assay with IGROV1 ovarian, 28.7% with OVCAR-3 ovarian, 90.2% in the assay on HS 578T breast and 22.1% with NCI/ADR-RES ovarian.
On to `O=C(Cc1ccc2c(c1)CN(C1CCC(=O)NC1=O)C2=O)NCCc1ccccc1` (stereo not given), for which the growth with SR leukemia is 53.5%; with RPMI-8226 leukemia, 45.6%; with OVCAR-8 ovarian it was 4.26% (active); in the assay with OVCAR-5 ovarian it was 37.6%; with OVCAR-4 ovarian it was 10.6%; with SK-OV-3 ovarian, 28%. Further, the growth with IGROV1 ovarian is 2.99% (active); in the assay with OVCAR-3 ovarian it was 20.1%; in the assay on HS 578T breast, -5.24% (active); with NCI/ADR-RES ovarian, 28.4%.
`COc1cc(/C=C/C(=O)c2ccc(C(F)(F)F)cc2)ccc1Oc1nc(Nc2ccc(F)cc2)nc(N(C)C)n1`: the growth in the assay with SR leukemia is 30.4%; in the assay on RPMI-8226 leukemia it was 13.5%; in the assay with OVCAR-8 ovarian, 85%; in the assay with OVCAR-5 ovarian, 92.7%; in the assay on OVCAR-4 ovarian it was 69.8%; in the assay with SK-OV-3 ovarian, 103%. Moreover, the growth in the assay on IGROV1 ovarian is 91.4%; in the assay with OVCAR-3 ovarian, 79.6%; in the assay with HS 578T breast it was 91.6%; in the assay on NCI/ADR-RES ovarian it was 66.7%.
Turning to `CN(C)c1nc(NCCNS(=O)(=O)c2ccc(C(=O)/C=C/c3ccccc3)cc2)nc(Nc2ccc(F)cc2)n1`, the growth in the assay on SR leukemia was -4.76% (active); with RPMI-8226 leukemia, 18.2%; in the assay with OVCAR-8 ovarian it was 41.9%; in the assay on OVCAR-5 ovarian, 38.2%; in the assay on OVCAR-4 ovarian, 25.2%; in the assay on SK-OV-3 ovarian, 97.8%. Further, the growth in the assay with IGROV1 ovarian was 8.78% (active); with OVCAR-3 ovarian, -42.2% (active); in the assay with HS 578T breast it was 72.9%; with NCI/ADR-RES ovarian, 15.7%.
In the case of `O=C1N/C(=N\c2nccs2)S/C1=C\c1cccs1`, the growth in the assay with SR leukemia was 16.4%; in the assay with RPMI-8226 leukemia, 19.5%; in the assay with OVCAR-8 ovarian, 31.3%; with OVCAR-5 ovarian, 49.1%; in the assay on OVCAR-4 ovarian it was 30.9%; in the assay with SK-OV-3 ovarian it was 39.3%. Besides, the growth with IGROV1 ovarian is 31.5%; in the assay on OVCAR-3 ovarian it was 44.2%; in the assay on HS 578T breast, 49.9%; with NCI/ADR-RES ovarian, -0.769% (active).
Regarding `CN1CCCN(Cc2ccc(C(=O)Nc3cccc(Nc4ccc5c(O)cccc5n4)c3)cc2C(F)(F)F)CC1`, the growth in the assay on SR leukemia was 11.4%; in the assay with RPMI-8226 leukemia it was 2.61% (active); in the assay on OVCAR-8 ovarian, -22% (active); in the assay on OVCAR-5 ovarian it was -82.1% (active); in the assay on OVCAR-4 ovarian it was -43.5% (active); in the assay on SK-OV-3 ovarian it was -58.9% (active). The growth is -78.9% (active) with IGROV1 ovarian, -35.8% (active) with OVCAR-3 ovarian, -41.2% (active) in the assay with HS 578T breast and 37.7% in the assay on NCI/ADR-RES ovarian.
Take `COc1ccc(CN2[C@@H](C(=O)NCc3ccc(C(=O)NO)cc3)Cc3c([nH]c4ccccc34)[C@@H]2C2CC2)cc1`: the growth is 15.2% with SR leukemia; 19.3% in the assay on RPMI-8226 leukemia; 16.7% in the assay with OVCAR-8 ovarian; 11.5% with OVCAR-5 ovarian; 35.6% with OVCAR-4 ovarian; -24.8% (active) in the assay with SK-OV-3 ovarian. The growth was 18.1% in the assay with IGROV1 ovarian, 10.5% in the assay on OVCAR-3 ovarian, -14.3% (active) in the assay with HS 578T breast and 69.9% in the assay with NCI/ADR-RES ovarian.
Turning to `COc1cccc(/C=C2\N=C(C)N(CCc3ccc(S(N)(=O)=O)cc3)C2=O)c1`, the growth was 82.1% in the assay with SR leukemia; 97.2% in the assay with RPMI-8226 leukemia; 102% in the assay on OVCAR-8 ovarian; 99.8% in the assay on OVCAR-5 ovarian; 104% in the assay with OVCAR-4 ovarian; 112% with SK-OV-3 ovarian. Moreover, the growth in the assay on IGROV1 ovarian is 103%; with OVCAR-3 ovarian, 113%; in the assay on HS 578T breast, 98.6%; in the assay on NCI/ADR-RES ovarian, 104%.
Turning to `NS(=O)(=O)c1ccc(N=Nc2c(O)n(CC(=O)Nc3ccccc3Br)c3ccccc23)cc1`, the growth with SR leukemia is 41.3%; in the assay with RPMI-8226 leukemia, 37.3%; in the assay on OVCAR-8 ovarian it was 18.6%; with OVCAR-5 ovarian, 70.2%; in the assay with OVCAR-4 ovarian, 69.4%; in the assay on SK-OV-3 ovarian, 41.5%. Further, the growth was 26.4% in the assay with IGROV1 ovarian, 45.7% in the assay with OVCAR-3 ovarian, 45.7% in the assay with HS 578T breast and 43.6% in the assay with NCI/ADR-RES ovarian.
Consider `CN1CCO/C1=C(/NC(=O)c1ccc(Cl)cc1)[P+](c1ccccc1)(c1ccccc1)c1ccccc1`, for which the growth is 80.9% in the assay on SR leukemia; 24.8% in the assay on RPMI-8226 leukemia; 89% with OVCAR-8 ovarian; 92.1% with OVCAR-5 ovarian; 83.3% in the assay with OVCAR-4 ovarian; 106% with SK-OV-3 ovarian. The growth in the assay on IGROV1 ovarian is 59.4%; in the assay with OVCAR-3 ovarian, 64.1%; in the assay with HS 578T breast, 93.7%; in the assay on NCI/ADR-RES ovarian, 103%.
On to `CCOC(=O)N/C(=C1/OCCN1C)[P+](c1ccccc1)(c1ccccc1)c1ccccc1`, for which the growth in the assay with SR leukemia was 66.6%; in the assay on RPMI-8226 leukemia it was 34.2%; in the assay with OVCAR-8 ovarian, 89.3%; in the assay on OVCAR-5 ovarian it was 85.1%; in the assay with OVCAR-4 ovarian, 65.4%; in the assay with SK-OV-3 ovarian, 95.1%. In addition, the growth is 62.5% in the assay on IGROV1 ovarian, 84.7% in the assay on OVCAR-3 ovarian, 62.4% in the assay with HS 578T breast and 106% in the assay on NCI/ADR-RES ovarian.

Values taken from PubChem BioAssay (NCI).
